Among all 320,000 compounds or so, about 480 (0.15%) were called active. About 1% were inconclusive and are not listed. No stated cut-off is given here; in the data, active means inhibition above about 26% (passing the limit was not always enough); inconclusive means no clear call, values can overlap the other calls. Only a selection was taken, and actives are over-represented in it overall.
Biological target: Histone deacetylase 3 (Homo sapiens) (UniProt O15379)
Test: inhibition of human HDAC3 enzyme activity – biochemical, fluorescence, cell-free homogeneous, primary screen (AID 2718)
Details: recombinant HDAC3, fluorogenic peptide/trypsin coupled, at 8.3 µM, stronger effect = higher value

Chain of Histone deacetylase 3 (Homo sapiens) (O15379 whole entry, looked up): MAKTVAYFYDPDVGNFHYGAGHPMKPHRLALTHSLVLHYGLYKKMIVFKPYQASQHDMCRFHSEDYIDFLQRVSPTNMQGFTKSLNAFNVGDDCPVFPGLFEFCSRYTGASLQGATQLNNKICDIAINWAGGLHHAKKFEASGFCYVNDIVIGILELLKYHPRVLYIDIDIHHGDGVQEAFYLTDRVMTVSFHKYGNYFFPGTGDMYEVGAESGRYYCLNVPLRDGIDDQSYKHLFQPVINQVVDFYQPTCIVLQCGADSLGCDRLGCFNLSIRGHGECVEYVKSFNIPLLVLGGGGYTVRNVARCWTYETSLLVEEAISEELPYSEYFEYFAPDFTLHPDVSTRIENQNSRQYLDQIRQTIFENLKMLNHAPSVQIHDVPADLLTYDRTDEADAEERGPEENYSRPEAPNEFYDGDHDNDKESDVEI

| SMILES | inhibition |
| --- | --- |
| C=CC[C@@H](CC(=O)N[C@@H](CO)Cc1ccccc1)C(=O)NCCOC(=O)[C@@H](CC=C)CC(=O)OC(C)(C)C | 0.71% (inactive) |
| COc1ccc(C(=O)COC(=O)C(O)c2ccccc2)c(OC)c1 (centres undefined) | 8.77% (inactive) |
| COC(=O)[C@]1(CC(C)C)N[C@H](c2ccc(SC3CCCCC3)cc2)[C@@H]2C(=O)N(C)C(=O)[C@@H]21 | 16% (inactive) |
| Cc1nn(C)c(C)c1CN(C(=O)CCc1nnc(Cc2c[nH]c3ccccc23)o1)C(C)C | -1.72% (inactive) |
| C#CCOCCOCCOCCNc1nc(N2CCN(C(=O)CCCCCCCCCCNC(=O)Cn3cc(CCCCCN)nn3)CC2)nc(N2CCN(C(=O)CCCCCCCCCCNC(=O)[C@H](CO)n3cc(CCCSC)nn3)CC2)n1 | 22.2% (inactive) |
| COc1cccc(N2CC(NS(=O)(=O)c3cccs3)CC2=O)c1 (centres undefined) | -2.66% (inactive) |
| CN(C(=O)CSc1cccc[n+]1[O-])C1CCCCC1 | -0.125% (inactive) |
| Cc1ccc(S(=O)(=O)NCCNC(C)c2ccc(Br)cc2)cc1 (centres undefined) | 6.4% (inactive) |
| O=C(O)C1C2C=CC(O2)C1C(=O)NCCc1cccc(Cl)c1 (centres undefined) | -6.57% (inactive) |
| COc1ccc2sc(-c3ccc(S(C)(=O)=O)cc3)c(C#Cc3cncn3C)c2c1 | -6.51% (inactive) |
| Cc1ccc(NC(=O)CN(C)C(=O)c2ccc(Cl)c(S(=O)(=O)NCc3ccco3)c2)cc1 | 1.2% (inactive) |
| Cc1cc2c(cc1C)N(C(=O)CN1C(=O)c3ccccc3C1=O)C(C)(C)c1ssc(=S)c1-2 | -10.7% (inactive) |
| CN(c1ccccc1)S(=O)(=O)c1cc(C(=O)N2CCN(c3ncccn3)CC2)ccc1Cl | 5.51% (inactive) |
| Cc1ccc(/C=N/NC(=O)C(NC(=O)c2ccccc2)c2n[nH]c(=O)c3ccccc23)cc1 (centres undefined) | 15% (inactive) |
| Cc1ccc(NC(=O)C2CC2)cc1S(=O)(=O)N1CCOCC1 | 1.59% (inactive) |
| CCN(CC)CCN(C(=O)c1cccc([N+](=O)[O-])c1)c1nc2ccc(OC)cc2s1 | -1.73% (inactive) |
| Fc1ccccc1-c1cc2cc3c(cc2cn1)OCO3 | 0.895% (inactive) |
| c1ccc2c(CCN3CCNC[C@H]3Cc3cccc4ccccc34)cccc2c1 | 4.64% (inactive) |
| CCCn1c(=O)c2c(C(F)(F)F)cc(-c3cccs3)nc2n(CCC)c1=O | 1.67% (inactive) |
| O=C1N(c2ccccc2)C(=Nc2ccccc2)SC12CC2 | 1.18% (inactive) |

| SMILES | inhibition |
| --- | --- |
| CCOC(=O)c1ccc(N2C(=O)CC(N(C)Cc3ccccc3)C2=O)cc1 (centres undefined) | -1.1% (inactive) |
| N=c1c2c3c(sc2ncn1N)CCCCC3 | -7.57% (inactive) |
| CCOC(=O)C1CCN(CCC(=O)Nc2cccc(C)c2)CC1 | 1.84% (inactive) |
| COc1ccc(CCNC(=O)CN2C(=O)COc3ccc(S(=O)(=O)N4CCCC4)cc32)cc1OC | -4.05% (inactive) |
| COc1ccc(C(=O)NCc2ccccc2C)cc1S(=O)(=O)NC1CCCC1 | 2.42% (inactive) |
| COc1ccccc1C(=O)NCC(=O)OCC(=O)NNC(=O)c1ccc(Br)cc1 | -9.69% (inactive) |
| CCOc1cc2c(cc1OCC)C(C(=O)O)C(c1ccc(OC)c(O)c1)N(C)C2=O (centres undefined) | -1.3% (inactive) |
| Cc1ccc(C(=O)N2CCC(n3nccc3NC(=O)Nc3cccc(F)c3)CC2)cn1 | 4.68% (inactive) |
| COc1ccccc1-n1nnnc1SCC(=O)NC(=O)Cc1ccccc1 | -1.86% (inactive) |
| Cc1cccc(C)c1Nc1nnc(SCC(=O)NCCCN2CCCC2=O)s1 | 0.701% (inactive) |
| CCC(CO)Oc1cc(NC(=O)c2cccc(F)c2)c2ncn(C(C)C)c2c1 (centres undefined) | -0.176% (inactive) |
| COc1cccc(NC(=O)C2C(c3ccccc3)C2(Cl)Cl)c1 (centres undefined) | 10.8% (inactive) |
| COc1ccc(C(=O)OCc2cc(=O)n3ccsc3n2)cc1F | 0.474% (inactive) |
| Cc1ccc(C(=O)NNC(=O)CSc2nnc3ccccn23)cc1 | -19.4% (inactive) |
| C=CCC[C@@H](Cc1ccc(F)cc1)C(=O)OC[C@H](Cc1c[nH]c2ccccc12)NC(=O)[C@@H](CC=C)CC(=O)N(CCO)Cc1ccccc1 | 41.9% (active) |
| CCOC(=O)C1(Cc2cccc(OC)c2)CCN(Cc2csc(C(C)=O)c2)CC1 | 0.985% (inactive) |
| CCC(=O)c1ccc(OCC(=O)Nc2ccc(N3CCCCC3)cc2)cc1 | -1.33% (inactive) |
| CN(C(=O)c1cccc(NC(=O)C2CCN(C(=O)OC(C)(C)C)CC2)c1)C1CCC1 | -2.89% (inactive) |
| Cc1ccc(C)c(NC(=O)c2cc(-c3cc(C)cc(C)c3O)n[nH]2)c1 | -1.79% (inactive) |
| COc1ccccc1NS(=O)(=O)c1ccc(C)c(C(=O)NNC(=O)c2csc(N3CCOCC3)n2)c1 | -8.84% (inactive) |

| SMILES | inhibition |
| --- | --- |
| CCN(CC)CCCNC(=S)N(CCO)Cc1cc2cc3c(cc2[nH]c1=O)OCO3 | 3.65% (inactive) |
| O=C(NC(=S)NC1CCSC1=O)c1ccccc1F (centres undefined) | -7.58% (inactive) |
| O=C(CNC(=O)c1ccccc1F)OCC(=O)c1c[nH]c2ccccc12 | 1.43% (inactive) |
| CC1(c2ccccc2)NC(=O)N(CC(=O)N2CC(=O)Nc3ccccc32)C1=O (centres undefined) | -0.182% (inactive) |
| CCOc1ccc(NS(=O)(=O)c2cc(C)c(C)cc2C)cc1 | 2.58% (inactive) |
| O=C(N=C1SC2CS(=O)(=O)CC2N1c1ccccc1)c1ccccc1 (centres undefined) | 3.67% (inactive) |
| O=C(COC(=O)c1cccnc1Cl)NC12CC3CC(CC(C3)C1)C2 | -0.423% (inactive) |
| COc1ccc(C(=O)n2nc(C)c(Br)c2C)cc1OC | 38.4% (active) |
| C=CC[C@@H](CC(=O)N[C@H](CO)Cc1ccccc1)C(=O)N[C@H](C)COC(=O)[C@@H](CC=C)Cc1ccc(F)cc1 | 19.7% (inactive) |
| COc1ccc(C(=O)n2nc(-c3ccc(C)cc3)nc2N)cc1OC | 9.8% (inactive) |
| O=C(COC(=O)c1ccc(Br)o1)NC12CC3CC(CC(C3)C1)C2 | -3.01% (inactive) |
| C[C@H]1COC(=O)[C@H](CC(=O)OC(C)(C)C)C/C=C\C[C@@H](CC(=O)N[C@H](CO)Cc2ccccc2)C(=O)N1 | -4.05% (inactive) |
| CC(OC(=O)c1cc2ccccc2[nH]1)C(=O)N(C)c1ccccc1 (centres undefined) | -8.32% (inactive) |
| COc1cc(C2CC(=O)N3CN(Cc4ccccc4)CSC3=C2C#N)ccc1OCc1ccccc1 (centres undefined) | 33.1% (active) |
| O=C(Cn1cnc2c(OCc3ccccc3)ncnc21)NCCCn1ccnc1 | -4.2% (inactive) |
| C=CC[C@H](CC(=O)N(CCO)Cc1ccccc1)C(=O)N[C@@H](COC(=O)[C@@H](CC=C)Cc1ccc(F)cc1)Cc1ccccc1 | 40.9% (active) |
| COc1ccccc1-c1sc2ccccc2c1C#CC1(O)CCCCC1 | 14.4% (inactive) |
| O=C(Nc1cc(S(=O)(=O)Nc2ccc(Cl)cc2)ccc1O)c1ccc(F)cc1F | 8.91% (inactive) |
| O=C(C1=C[C@H](c2ccc(C(F)(F)F)cc2)C[C@H](OCc2ccc(CO)cc2)O1)N1CCN(Cc2ccccc2)CC1 | 33.5% (active) |

Reference: PubChem BioAssay AID2718 (Broad Institute, 2010)
